The results in this text go back to PubChem BioAssay (NCATS).

The target of assay [1] is Glutathione peroxidase 1 (Homo sapiens) (UniProt P07203). Put plainly: Primary qHTS Assay for Inhibitors of Recombinant Selenoprotein Glutathione Peroxidase 1 (GPX1) (AID 1845191). Further: nearly all actives have a fitted effect of over 65% in size. On activity, negative = inhibition: on the % scale 0 is the no-effect control and ±100 the full control effect. In outline:
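10 nM GPX1 + cpd, 30 min RT; start w/ 1 mM GSH, 0.5 mM cumene hydroperoxide, 0.5 mM NADPH, 100 nM GR, 0.01% BSA; buffer 50 mM Tris-HCl pH 7.5, 2 mM EDTA, 150 mM NaCl; Fl 340/450, 0 & 15 min.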
On the technique in general: qHTS replaces the single test concentration by a dilution series.

Assay [2] concerns the target Phospholipid hydroperoxide glutathione peroxidase GPX4 (Homo sapiens) (UniProt P36969). Description: Primary qHTS Assay for Inhibitors of Recombinant Selenoprotein Glutathione Peroxidase 4 (GPX4) (AID 1845192). Further: nearly all actives have a fitted effect of over 65% in size. In outline:
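NADPH consumption, followed by fluorescence at 340/450 nm between 0 and 15 min, reports GPX4 activity via coupled glutathione reductase (100 nM). Enzyme 200 nM was pre-exposed to compound 30 min; 0.5 mM cumene hydroperoxide and 1 mM GSH served as substrates.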

For assay [3], the target named is Luciferin 4-monooxygenase (Photinus pyralis) (UniProt P08659). Put plainly: Primary firefly luciferase (FLuc) qHTS assay for identification of artifact compounds. (AID 1845220). Further: nearly all actives have a fitted effect of over 60% in size. In outline: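 FLuc 10 nM; luciferin 10 uM; ATP 10 uM; Tris-acetate pH 7.6, Mg-acetate 10 mM; 15 min RT preincubation; 5 min reaction; luminescence.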
The test system of assay [4] is Nanoluciferase (engineered Oplophorus gracilirostris luciferase). Put plainly: Primary Nanoluciferase (NLuc) qHTS assay for identification of artifact compounds. (AID 1845222).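 Further: NLuc secreted into diluted conditioned medium of S16 cells; series mostly up to about 54 µM; 0% = DMSO and -100% = no enzyme.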 In outline:
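NLuc from S16 cell medium (1:55) plus test compounds, 15 min, room temperature. Luminescence after Nano-Glo (1:100) addition, 5 min.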

A short description of assay [5]: Primary fluorescence-based thiol-reactive (MSTI) qHTS assay for identification of artifact compounds. (AID 1845221). Further: nearly all actives have a fitted effect of over 65% in size. Further: potency means the concentration at half of the fitted maximal effect. In outline:
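First, 4 uM MSTI in 2% DMSO/PBS pH 7.4 was dispensed; next, compounds were added; then plates sat 1 h at room temperature without light. Finally, emission at 598 nm was recorded.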

A number with no mark means an inactive call. Results filed as inconclusive are left out. Calls of active or inactive are those of the source. The call rests on the fitted dose curve; in most records, active means well fitted curve in the direction sought with a large enough effect; inconclusive means small, poorly fitted or top-dose-only effect, or another doubt; inactive means no such curve, though single readings can be large; an effect the other way counts as inactive or inconclusive.

Glutathione peroxidase 1 (Homo sapiens), sequence (P07203 whole entry, looked up): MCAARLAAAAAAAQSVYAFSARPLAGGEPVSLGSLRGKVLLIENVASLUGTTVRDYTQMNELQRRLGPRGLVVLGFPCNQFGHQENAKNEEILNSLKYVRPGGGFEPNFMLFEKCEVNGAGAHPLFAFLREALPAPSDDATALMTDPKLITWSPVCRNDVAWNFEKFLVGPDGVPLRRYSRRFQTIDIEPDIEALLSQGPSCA
Phospholipid hydroperoxide glutathione peroxidase GPX4 (Homo sapiens), sequence (P36969 whole entry, looked up): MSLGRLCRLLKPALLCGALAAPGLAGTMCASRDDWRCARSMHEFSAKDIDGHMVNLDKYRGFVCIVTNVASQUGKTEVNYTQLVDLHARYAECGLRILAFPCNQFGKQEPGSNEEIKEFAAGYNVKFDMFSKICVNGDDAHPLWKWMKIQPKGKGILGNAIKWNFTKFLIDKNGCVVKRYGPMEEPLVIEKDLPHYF

`Cn1ccc(NC(=O)c2cc(Oc3ccc(C(=O)N4CCC4)c(F)c3)c3c(c2)OC(C)(C)C3)n1`: the Potency result in assay [1], in assay [2], in assay [3] and in assay [4] was “inactive” in each case.

Regarding `COc1ccc(N(C(=O)Nc2c(C)cccc2C)c2cc(Nc3ccc(N4CCN(C)CC4)cc3)ncn2)c(OC)c1`, the Potency result in assay [1], in assay [2], in assay [3] and in assay [4] was “inactive” in each case.

In the case of `Clc1ncoc1-c1c[nH]c2ccccc12`, the Potency result in assay [1], in assay [2], in assay [3] and in assay [4] was “inactive” each time.

Take `O=c1ccc2ccc(OCCCCN3CCN(c4cccc5sccc45)CC3)cc2[nH]1`: the Potency entry in assay [1], in assay [2], in assay [3] and in assay [4] was “inactive” in each case.

As for `COc1ccccc1S(=O)(=O)Nc1ccc2c(c1)CN(C)C(=O)N2`, the Potency entry in assay [1], in assay [2], in assay [3] and in assay [4] was “inactive” throughout.

Turning to `COc1ccc(CNc2nc(N(CCO)CCO)nc3c2ncn3C(C)C)cc1`, the Potency entry in assay [1], in assay [2], in assay [3] and in assay [4] was “inactive” each time.

As to `CN(C)c1cccc(Oc2cnc(Nc3cccc(O)c3)nc2)c1`, the Potency entry in assay [1], in assay [2], in assay [3] and in assay [4] was “inactive” each time.

`CN1CCN(C2=Nc3ccccc3Nc3ccc(OS(=O)(=O)C(F)(F)F)cc32)CC1`: the Potency entry in assay [1], in assay [2], in assay [3] and in assay [4] was “inactive” throughout.

Take `CC1(CO)CC2C(O)C3=C(CC(C)(O)C2C1)C(=O)OC3` (stereo unspecified): the Potency result in assay [1], in assay [2], in assay [3] and in assay [4] was “inactive” in each case.

`CCOC(=O)c1csc(Nc2ccc(Cl)cc2)n1`: the Potency entry in assay [1], in assay [2], in assay [5] and in assay [4] was “inactive” each time.

Regarding `O=C(O)c1cccc(-c2ccc(-c3cn(C(=O)N4CCCCC4Cc4ccccc4)nn3)cc2)c1` (stereo unspecified), the Potency result in assay [1], in assay [2], in assay [5] and in assay [4] was “inactive” throughout.

On to `O=C(Nc1ccc2[nH]nc(-c3ccncc3)c2c1)[C@@H]1CCN(CC(=O)N2CCN(c3ccc(-c4ncccn4)cc3)CC2)C1`, for which the Potency result in assay [1], in assay [2], in assay [5] and in assay [4] was “inactive” throughout.

With `CC(C)c1ccc(-c2cc(=O)c3ccccc3o2)cc1`, the Potency result in assay [1], in assay [2], in assay [5] and in assay [4] was “inactive” throughout.

Take `CCCCC1CCN(CCCN2C(=O)CCc3ccccc32)CC1`: the Potency result in assay [1], in assay [2], in assay [5] and in assay [4] was “inactive” in each case.

Consider `C/C(=N\N=C(N)N)c1cc(NC(=O)CCCCCCCCC(=O)Nc2cc(/C(C)=N/N=C(N)N)cc(/C(C)=N/N=C(N)N)c2)cc(/C(C)=N/N=C(N)N)c1`, for which the Potency result in assay [1], in assay [2], in assay [5] and in assay [4] was “inactive” throughout.

Turning to `C=C1C(=O)O[C@H]2C1CCC(C)=C1C(=O)C=C(C)[C@@]12O` (stereo partly specified), the Potency result in assay [1], in assay [2], in assay [5] and in assay [4] was “inactive” throughout.

Turning to `CNc1nc(Nc2ccc(C(=O)N3CCOCC3)cc2OC)nc2[nH]cc(Cl)c12`, the Potency result in assay [1], in assay [2] and in assay [4] was “inactive” in each case. In assay [5], the Potency is 1.68 µM (active).

As to `COc1ccccc1-c1ccc(-c2cn(C(=O)N3CCCCC3Cc3ccccc3)nn2)cc1` (stereo unspecified), the Potency entry in assay [1], in assay [2], in assay [5] and in assay [4] was “inactive” throughout.

For `N#CSc1cc(SC#N)c(N)nc1N`, the Potency entry in assay [1] and in assay [2] was “inactive” each time. For the same molecule, in assay [3], the outcome was “inactive [at 11.6 µM]”. For the same molecule, the activity, negative = inhibition in assay [4] was -17.4% [at 11.6 µM].

As for `CC(=O)OC1CCC2(C)C(CCC3(C)C2CC=C2C4C(C)C(C)CCC4(C)CCC23C)C1(C)C(=O)O` (stereo unspecified), the Potency entry in assay [1], in assay [2], in assay [5] and in assay [4] was “inactive” each time.

As to `CN1CCN(c2ccc(Nc3cc(-c4cccc(-n5ccc6cc(C7CC7)cc(F)c6c5=O)c4CO)cn(C)c3=O)nc2)CC1`, the Potency entry in assay [1], in assay [2], in assay [3] and in assay [4] was “inactive” in each case.

For `O=C(Nc1ccc(-c2ccc(Cl)c(Cl)c2)cc1)C1=C(O)c2ccccc2S(=O)(=O)N1`, the Potency entry in assay [1], in assay [2], in assay [5] and in assay [4] was “inactive” each time.

For `Cc1ccnn1-c1ccc(C(=O)N2CCN(S(=O)(=O)c3ccc(Cl)c(C(F)(F)F)c3)CC2)cc1`, the Potency result in assay [1], in assay [2], in assay [5] and in assay [4] was “inactive” in each case.

On to `COc1cc(Br)c(S(=O)(=O)Nc2ccc(Cl)c(O[C@@H]3CCN(C)C3)c2)cc1OC`, for which the Potency entry in assay [1], in assay [2], in assay [3] and in assay [4] was “inactive” in each case.

For the molecule `CC(C)(C)c1ccc(C(=O)Nc2cn3cc(-n4ccnc4)ccc3n2)cc1`, the Potency result in assay [1], in assay [2], in assay [5] and in assay [4] was “inactive” each time.

Regarding `Nc1nc2c(cnn2CCCc2ccc(O)cc2)c2nc(-c3ccco3)nn12`, the Potency entry in assay [1], in assay [2], in assay [5] and in assay [4] was “inactive” throughout.

On to `CN(C)[C@@H]1CCc2[nH]c3ccc(NC(=O)c4ccc(F)cc4)cc3c2C1`, for which the Potency entry in assay [1], in assay [2], in assay [3] and in assay [4] was “inactive” each time.

As for `CCC(CC)(NC(=O)C(C)C)C(=O)N[C@@H](CCCN=C(N)N)C(=O)NC1(C(=O)NC(c2ccc(F)cc2)c2ccc(F)cc2)CCCC1`, the Potency result in assay [1], in assay [2], in assay [5] and in assay [4] was “inactive” each time.

Consider `COc1cc2c(cc1O)C1(Cc3ccc4c(c3C1O)OCO4)[N+](C)([O-])CC2` (stereo unspecified), for which the Potency entry in assay [1], in assay [2] and in assay [4] was “inactive” throughout. Also, the Potency in assay [5] was 5.21 µM (active).
